According to the supplement of paper PMC10849652:
The full data set covers some 7,900 targets. This sample favours those with a hit. About 0.6% of all pairs of compound and target were hits.

Assays:
Test in all cases: log2 fold change, soluble protein after heating vs DMSO (PISA); higher = thermal stabilisation; K562 cells, 10 uM, 30 min; active = over 0.2 and 3.5 SD of the protein, either way, in both replicates (recomputed)
[1] = compound: C1=CC=C(C=C1)[C@H](COC2=CC3=C(C=C2)NC(=O)N3)NC(=O)C4=CC=CN(C4=O)CC5=CC(=C(C=C5)F)F
Outline: (§1)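 Quantification of soluble protein used TMTpro 16plex LC-MS/MS, with channel sums equalised. Samples were the supernatant after 21,000xg for 90 min of pooled aliquots from K562 cells (2×10^6 cells/mL) treated with 10 μM compound for 30 min, heated for 3 min over 48°C-58°C, and extracted in PBS with 0.5% NP-40 at 4°C. Values, from duplicates, describe thermal stability against control samples on a log2 fold-change scale.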

[2] = compound: CC1=C(SC2=C1C(=N[C@H](C3=NN=C(N32)C)CC(=O)N)C4=CC=C(C=C4)Cl)C
Outline: as §1

[3] = compound: CC1=C2C(=CC=C1)N=C(N(C2=O)C3=CC=CC=C3C)CN4C=NC5=C(N=CN=C54)N
Outline: as §1

[4] = compound: Cc1sc2c(c1C)C(c1ccc(Cl)cc1)=N[C@@H](CC(=O)OC(C)(C)C)c1nnc(C)n1-2
Outline: as §1

[5] = compound: c1ccc([C@@H]2C[C@H]2NC2CCNCC2)cc1
Outline: as §1

Measured: log2 fold change

PSMD6 (UniProt Q15008)
inactive: [1] 0.019 | [2] -0.088 | [3] -0.116 | [4] -0.006 | [5] 0.001

PPP6R1 (UniProt Q9UPN7)
inactive: [1] -0.011 | [2] 0.002 | [3] 0.108 | [4] 0.005 | [5] 0.001

PPP2R5C isoform 5 (UniProt Q13362)
inactive: [1] -0.039 | [2] 0.001 | [3] 0.084 | [4] -0.067 | [5] -0.029

PTGFRN (UniProt Q9P2B2)
Sequence of UniProt Q9P2B2 (Q9P2B2 whole entry, looked up): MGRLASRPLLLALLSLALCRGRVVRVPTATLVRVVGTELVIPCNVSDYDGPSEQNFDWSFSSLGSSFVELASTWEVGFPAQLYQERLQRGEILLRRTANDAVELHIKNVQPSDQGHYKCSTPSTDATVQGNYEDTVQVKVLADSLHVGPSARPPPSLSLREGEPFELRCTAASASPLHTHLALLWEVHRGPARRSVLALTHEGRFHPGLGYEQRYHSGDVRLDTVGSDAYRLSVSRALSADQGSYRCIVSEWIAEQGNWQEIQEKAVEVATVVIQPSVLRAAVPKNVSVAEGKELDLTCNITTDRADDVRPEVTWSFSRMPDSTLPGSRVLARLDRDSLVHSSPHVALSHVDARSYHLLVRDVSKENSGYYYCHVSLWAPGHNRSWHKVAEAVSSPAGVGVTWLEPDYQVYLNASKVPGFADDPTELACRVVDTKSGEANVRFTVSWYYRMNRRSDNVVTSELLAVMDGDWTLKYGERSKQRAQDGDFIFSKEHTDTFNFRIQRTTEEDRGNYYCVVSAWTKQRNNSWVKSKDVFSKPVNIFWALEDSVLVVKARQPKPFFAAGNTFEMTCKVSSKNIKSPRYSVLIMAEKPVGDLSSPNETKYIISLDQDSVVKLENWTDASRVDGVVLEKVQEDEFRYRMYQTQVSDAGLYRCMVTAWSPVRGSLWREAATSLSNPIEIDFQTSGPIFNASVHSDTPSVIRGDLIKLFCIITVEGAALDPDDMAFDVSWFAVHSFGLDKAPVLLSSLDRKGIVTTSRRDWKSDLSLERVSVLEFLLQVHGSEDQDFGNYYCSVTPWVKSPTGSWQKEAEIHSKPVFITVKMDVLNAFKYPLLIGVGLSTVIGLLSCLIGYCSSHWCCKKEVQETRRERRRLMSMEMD
inactive: [1] -0.014 | [2] 0.036 | [3] 0.043 | [4] 0.04 | [5] -0.006

PTRH2 (UniProt Q9Y3E5)
inactive: [1] 0.018 | [2] 0.068 | [3] 0.019 | [4] -0.106 | [5] -0.02

PECAM1 (UniProt P16284)
inactive: [1] 0.063 | [2] 0.138 | [3] 0.014 | [4] -0.06 | [5] 0.047

PYGL (UniProt P06737)
inactive: [1] 0.006 | [2] 0.047 | [3] 0.026 | [4] 0.006 | [5] -0.032

PRKCE (UniProt Q02156)
inactive: [1] -0.065 | [2] 0.033 | [3] 0.071 | [4] 0.018 | [5] 0

PTGES3 (UniProt Q15185)
inactive: [1] -0.009 | [2] 0.016 | [3] 0.067 | [4] -0.046 | [5] -0.063

POLR2E (UniProt P19388)
inactive: [1] -0.013 | [2] 0.094 | [3] -0.023 | [4] 0.054 | [5] -0.06

PARP16 isoform 3 (UniProt Q8N5Y8)
inactive: [1] -0.019 | [2] -0.019 | [3] 0.012 | [4] -0.041 | [5] 0.001

PATL1 (UniProt Q86TB9)
inactive: [1] -0.019 | [2] -0.004 | [3] 0.095 | [4] 0 | [5] -0.021

PSMC6 (UniProt P62333)
Sequence of UniProt P62333 (P62333 whole entry, looked up): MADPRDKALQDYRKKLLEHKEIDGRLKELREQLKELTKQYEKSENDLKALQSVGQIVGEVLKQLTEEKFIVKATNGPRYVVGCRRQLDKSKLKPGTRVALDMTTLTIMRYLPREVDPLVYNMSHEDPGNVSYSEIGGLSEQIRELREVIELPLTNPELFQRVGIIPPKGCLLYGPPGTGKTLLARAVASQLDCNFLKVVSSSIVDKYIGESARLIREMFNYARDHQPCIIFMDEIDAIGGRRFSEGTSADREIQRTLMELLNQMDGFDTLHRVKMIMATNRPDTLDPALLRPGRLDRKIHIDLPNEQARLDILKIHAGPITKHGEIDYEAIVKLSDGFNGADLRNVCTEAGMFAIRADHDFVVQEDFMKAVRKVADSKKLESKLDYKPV
inactive: [1] 0.04 | [2] -0.087 | [3] -0.037 | [4] 0.017 | [5] 0.006

PPOX (UniProt P50336)
inactive: [1] 0.385 | [2] 0.092 | [3] 0.129 | [4] 0.04 | [5] -0.045

PRKAG1 isoform 3 (UniProt P54619)
inactive: [1] -0.008 | [2] 0.067 | [3] 0.019 | [4] -0.011 | [5] -0.017

POLR3D (UniProt P05423)
inactive: [1] 0.008 | [2] -0.072 | [3] -0.013 | [4] 0.056 | [5] 0.096

PRKAB2 (UniProt O43741)
inactive: [1] -0.133 | [2] 0.084 | [3] -0.087 | [4] -0.117 | [5] -0.077

RAB11FIP1 (UniProt Q6WKZ4)
inactive: [1] 0.041 | [2] 0.071 | [3] 0.086 | [4] -0.006 | [5] 0.046

PRPF4B (UniProt Q13523)
inactive: [1] 0.118 | [2] -0.098 | [3] 0 | [4] 0.109 | [5] 0.168

PRMT7 (UniProt Q9NVM4)
inactive: [1] -0.051 | [2] 0.015 | [3] 0.056 | [4] 0.009 | [5] -0.027

QRSL1 (UniProt Q9H0R6)
inactive: [1] -0.01 | [2] 0.142 | [3] 0.147 | [4] 0.05 | [5] 0.041

PTK2B (UniProt Q14289)
inactive: [1] -0.105 | [2] -0.098 | [3] 0.194 | [4] 0 | [5] -0.013

PCTP (UniProt Q9UKL6)
inactive: [1] -0.033 | [2] -0.101 | [3] 0.028 | [4] -0.023 | [5] 0.018

PTPMT1 (UniProt Q8WUK0)
inactive: [1] -0.019 | [2] 0.086 | [3] 0.029 | [4] 0.066 | [5] 0.01

PGM3 isoform 4 (UniProt O95394)
inactive: [1] -0.082 | [2] 0.039 | [3] 0.066 | [4] 0.012 | [5] -0.088

PTRHD1 (UniProt Q6GMV3)
inactive: [1] -0.002 | [2] 0.056 | [3] 0.046 | [4] -0.073 | [5] 0.033

PDIK1L (UniProt Q8N165)
inactive: [1] -0.255 | [2] 0.001 | [3] 0.044 | [4] 0.062 | [5] -0.005

POLR2M (UniProt P0CAP2)
inactive: [1] -0.021 | [2] 0.096 | [3] 0.045 | [4] 0.004 | [5] -0.062

PIGH (UniProt Q14442)
inactive: [1] 0.044 | [2] 0.064 | [3] 0.144 | [4] -0.046 | [5] -0.024

PSMD7 (UniProt P51665)
Sequence of UniProt P51665 (P51665 whole entry, looked up): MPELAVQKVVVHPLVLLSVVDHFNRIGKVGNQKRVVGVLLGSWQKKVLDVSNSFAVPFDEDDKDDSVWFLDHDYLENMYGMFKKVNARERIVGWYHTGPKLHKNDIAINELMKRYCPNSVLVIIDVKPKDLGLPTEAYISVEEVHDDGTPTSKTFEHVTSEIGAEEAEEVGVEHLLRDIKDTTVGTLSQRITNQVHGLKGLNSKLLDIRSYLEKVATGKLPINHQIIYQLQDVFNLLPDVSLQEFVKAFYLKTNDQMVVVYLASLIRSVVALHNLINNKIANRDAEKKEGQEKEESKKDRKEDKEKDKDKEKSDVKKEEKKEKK
inactive: [1] 0.033 | [2] -0.102 | [3] -0.024 | [4] 0.034 | [5] 0

PDLIM7 (UniProt Q9NR12)
inactive: [1] -0.04 | [2] 0.044 | [3] 0.092 | [4] -0.023 | [5] -0.011

PRKACB isoform 2 (UniProt P22694)
inactive: [1] -0.06 | [2] 0.021 | [3] 0.032 | [4] -0.038 | [5] 0.003

PLSCR1 (UniProt O15162)
inactive: [1] 0.017 | [2] 0.036 | [3] -0.016 | [4] -0.051 | [5] 0.055

POLR2G (UniProt P62487)
inactive: [1] 0.082 | [2] 0.176 | [3] 0.001 | [4] 0.167 | [5] -0.016

POLR3B (UniProt Q9NW08)
inactive: [1] -0.035 | [2] -0.02 | [3] 0.078 | [4] 0.04 | [5] -0.046

PYGB (UniProt P11216)
inactive: [1] 0.024 | [2] 0.037 | [3] 0.003 | [4] 0.015 | [5] -0.003

PUM1 isoform 3 (UniProt Q14671)
inactive: [1] 0.004 | [2] -0.036 | [3] 0.056 | [4] 0.025 | [5] -0.049

PMM1 (UniProt Q92871)
inactive: [1] -0.031 | [2] -0.001 | [3] 0.091 | [4] 0.004 | [5] -0.006

POTEI (UniProt P0CG38)
inactive: [1] 0.025 | [2] 0.012 | [3] -0.059 | [4] -0.03 | [5] -0.002

PNPLA4 (UniProt P41247)
Sequence of UniProt P41247 (P41247 whole entry, looked up): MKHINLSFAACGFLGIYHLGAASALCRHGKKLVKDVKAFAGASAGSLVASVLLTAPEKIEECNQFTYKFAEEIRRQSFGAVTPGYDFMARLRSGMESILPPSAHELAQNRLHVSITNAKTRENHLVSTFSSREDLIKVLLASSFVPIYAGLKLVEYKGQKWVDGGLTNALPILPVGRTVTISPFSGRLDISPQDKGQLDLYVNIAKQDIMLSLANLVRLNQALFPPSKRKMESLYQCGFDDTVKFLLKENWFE
inactive: [1] 0.068 | [2] 0.158 | [3] 0.042 | [4] 0.099 | [5] 0.178

PIGG (UniProt Q5H8A4)
inactive: [1] 0.12 | [2] 0.031 | [3] -0.091 | [4] 0.006 | [5] -0.003

PLCB3 (UniProt Q01970)
inactive: [1] -0.019 | [2] -0.015 | [3] 0 | [4] -0.048 | [5] -0.062

PTTG1 (UniProt O95997)
inactive: [1] -0.005 | [2] 0.003 | [3] 0.014 | [4] 0.004 | [5] 0.011

PI4K2A (UniProt Q9BTU6)
inactive: [1] 0.015 | [2] 0.043 | [3] 0.064 | [4] -0.004 | [5] 0.013

PIGT (UniProt Q969N2)
inactive: [1] 0.022 | [2] 0.142 | [3] -0.013 | [5] -0.021
active: [4] 0.276

PRKD2 isoform 3 (UniProt Q9BZL6)
inactive: [1] -0.051 | [2] 0.238 | [3] -0.057 | [4] 0.064 | [5] 0.028

PDE6D (UniProt O43924)
inactive: [1] -0.053 | [2] 0.238 | [3] -0.004 | [4] -0.13 | [5] 0.017

PSMD1 (UniProt Q99460)
Sequence of UniProt Q99460 (Q99460 whole entry, looked up): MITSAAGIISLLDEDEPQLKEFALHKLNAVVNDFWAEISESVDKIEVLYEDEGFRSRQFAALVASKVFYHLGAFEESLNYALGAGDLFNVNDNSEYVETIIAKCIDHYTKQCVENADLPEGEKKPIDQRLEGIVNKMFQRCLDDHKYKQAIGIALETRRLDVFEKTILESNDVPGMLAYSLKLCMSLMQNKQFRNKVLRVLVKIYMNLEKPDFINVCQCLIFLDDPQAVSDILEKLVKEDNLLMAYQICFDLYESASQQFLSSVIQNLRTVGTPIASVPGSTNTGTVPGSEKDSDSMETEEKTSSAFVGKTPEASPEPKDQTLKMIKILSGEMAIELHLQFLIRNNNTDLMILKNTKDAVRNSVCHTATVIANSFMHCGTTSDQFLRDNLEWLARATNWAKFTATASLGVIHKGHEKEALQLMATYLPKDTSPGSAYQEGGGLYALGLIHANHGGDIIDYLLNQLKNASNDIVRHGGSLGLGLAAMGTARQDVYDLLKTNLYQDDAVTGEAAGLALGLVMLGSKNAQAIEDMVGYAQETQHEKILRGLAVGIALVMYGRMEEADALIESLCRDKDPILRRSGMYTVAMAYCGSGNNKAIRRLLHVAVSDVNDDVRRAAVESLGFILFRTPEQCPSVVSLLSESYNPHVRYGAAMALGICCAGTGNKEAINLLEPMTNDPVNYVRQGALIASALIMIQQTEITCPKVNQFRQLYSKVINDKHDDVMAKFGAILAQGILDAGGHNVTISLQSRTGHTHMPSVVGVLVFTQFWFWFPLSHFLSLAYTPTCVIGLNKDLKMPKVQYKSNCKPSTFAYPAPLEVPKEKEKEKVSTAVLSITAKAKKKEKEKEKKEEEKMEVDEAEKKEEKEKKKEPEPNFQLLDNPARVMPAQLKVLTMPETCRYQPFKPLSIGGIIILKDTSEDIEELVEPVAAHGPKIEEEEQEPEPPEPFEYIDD
inactive: [1] 0.017 | [2] -0.087 | [3] -0.058 | [4] -0.017 | [5] 0

PC (UniProt P11498)
Sequence of UniProt P11498 (P11498 whole entry, looked up): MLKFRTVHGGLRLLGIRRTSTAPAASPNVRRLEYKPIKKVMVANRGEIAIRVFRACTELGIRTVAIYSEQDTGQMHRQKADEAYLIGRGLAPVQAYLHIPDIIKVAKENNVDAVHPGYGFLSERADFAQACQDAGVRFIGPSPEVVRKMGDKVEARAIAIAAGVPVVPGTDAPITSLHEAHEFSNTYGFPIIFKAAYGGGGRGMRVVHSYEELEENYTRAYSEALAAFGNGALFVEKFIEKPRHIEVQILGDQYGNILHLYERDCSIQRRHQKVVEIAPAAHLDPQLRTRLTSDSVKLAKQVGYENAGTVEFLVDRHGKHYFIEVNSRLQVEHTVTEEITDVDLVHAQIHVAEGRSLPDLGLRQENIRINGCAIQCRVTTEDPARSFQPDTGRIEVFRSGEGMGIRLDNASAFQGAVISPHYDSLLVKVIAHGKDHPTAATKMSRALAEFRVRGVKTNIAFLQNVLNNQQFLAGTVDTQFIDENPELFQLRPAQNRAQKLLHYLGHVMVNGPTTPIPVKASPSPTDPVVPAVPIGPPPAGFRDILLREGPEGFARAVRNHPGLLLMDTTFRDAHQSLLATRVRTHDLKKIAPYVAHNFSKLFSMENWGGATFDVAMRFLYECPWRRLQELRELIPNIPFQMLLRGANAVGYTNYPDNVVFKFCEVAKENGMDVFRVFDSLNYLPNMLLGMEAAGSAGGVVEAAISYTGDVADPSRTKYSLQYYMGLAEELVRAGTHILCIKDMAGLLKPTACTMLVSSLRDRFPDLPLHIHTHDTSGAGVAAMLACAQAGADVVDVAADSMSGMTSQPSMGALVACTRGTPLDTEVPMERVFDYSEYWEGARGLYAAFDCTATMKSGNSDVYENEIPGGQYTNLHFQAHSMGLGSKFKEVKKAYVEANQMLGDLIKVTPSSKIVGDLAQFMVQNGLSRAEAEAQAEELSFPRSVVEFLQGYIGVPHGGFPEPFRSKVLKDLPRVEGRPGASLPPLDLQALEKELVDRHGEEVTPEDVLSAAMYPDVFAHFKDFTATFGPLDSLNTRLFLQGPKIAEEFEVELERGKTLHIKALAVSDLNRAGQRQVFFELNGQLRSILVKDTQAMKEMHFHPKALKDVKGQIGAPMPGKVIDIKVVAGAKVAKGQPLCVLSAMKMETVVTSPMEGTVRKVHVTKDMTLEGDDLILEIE
inactive: [1] -0.012 | [2] 0.031 | [3] 0.111 | [4] 0.025 | [5] -0.021

PIR (UniProt O00625)
inactive: [1] 0.016 | [2] 0.064 | [3] 0.027 | [4] -0.029 | [5] 0.002

PIK3CD (UniProt O00329)
Sequence of UniProt O00329 (O00329 whole entry, looked up): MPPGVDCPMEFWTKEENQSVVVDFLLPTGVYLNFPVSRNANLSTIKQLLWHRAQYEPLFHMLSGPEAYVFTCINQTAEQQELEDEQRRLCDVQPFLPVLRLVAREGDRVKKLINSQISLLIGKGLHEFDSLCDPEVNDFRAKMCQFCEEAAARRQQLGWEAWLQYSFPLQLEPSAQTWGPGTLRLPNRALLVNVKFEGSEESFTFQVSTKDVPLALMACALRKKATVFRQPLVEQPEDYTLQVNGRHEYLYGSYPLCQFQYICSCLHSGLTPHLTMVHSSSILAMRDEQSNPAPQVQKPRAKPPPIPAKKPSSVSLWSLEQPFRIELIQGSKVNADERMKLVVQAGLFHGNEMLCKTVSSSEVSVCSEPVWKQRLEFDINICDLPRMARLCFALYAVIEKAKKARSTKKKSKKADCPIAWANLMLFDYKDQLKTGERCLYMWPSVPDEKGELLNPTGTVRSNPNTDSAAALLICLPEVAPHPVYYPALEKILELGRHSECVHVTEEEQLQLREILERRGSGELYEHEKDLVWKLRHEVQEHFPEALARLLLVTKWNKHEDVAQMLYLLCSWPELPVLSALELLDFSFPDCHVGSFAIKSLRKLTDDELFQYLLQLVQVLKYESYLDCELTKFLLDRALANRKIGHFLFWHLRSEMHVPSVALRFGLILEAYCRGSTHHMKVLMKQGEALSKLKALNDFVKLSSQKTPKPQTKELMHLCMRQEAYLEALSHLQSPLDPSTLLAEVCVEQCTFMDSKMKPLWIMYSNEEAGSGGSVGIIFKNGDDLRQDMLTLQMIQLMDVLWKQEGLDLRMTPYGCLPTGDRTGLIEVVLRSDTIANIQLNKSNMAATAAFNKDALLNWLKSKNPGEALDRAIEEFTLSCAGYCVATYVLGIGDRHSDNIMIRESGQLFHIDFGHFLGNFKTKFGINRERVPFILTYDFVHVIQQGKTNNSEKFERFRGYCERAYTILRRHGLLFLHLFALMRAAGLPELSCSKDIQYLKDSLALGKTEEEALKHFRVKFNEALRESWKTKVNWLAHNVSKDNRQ
active: [3] 0.424
inactive: [1] -0.166 | [2] -0.126 | [4] -0.086 | [5] 0.018

PRCP (UniProt P42785)
inactive: [1] 0.023 | [2] -0.036 | [3] -0.061 | [4] 0.018 | [5] 0.062

PARG (UniProt Q86W56)
inactive: [1] -0.043 | [2] -0.013 | [3] 0.018 | [4] -0.009 | [5] -0.075
